# Assay results as given in paper PMC7862700, “An all-to-all approach to the identification of sequence-specific readers for epigenetic DNA modifications on cytosine”.
# Columns and labels:
# Assay in all cases: DAPPL (digital affinity profiling via proximity ligation, sequencing); 10 mM Tris-HCl pH 7.5, 50 mM NaCl, 1 mM DTT, 4% glycerol, room temperature, 30 min; GST-TFs on glutathione beads, 16-mer random dsDNA library, 0.1% formaldehyde crosslink after washing; high values mean tight binding
# Details in all cases: protein: recombinant; tags: N-terminal GST; dsDNA, one strand shown
# FLI1 = target: T1, FLI1 (Homo sapiens, UniProt Q01543 1-452)
# T1 sequence: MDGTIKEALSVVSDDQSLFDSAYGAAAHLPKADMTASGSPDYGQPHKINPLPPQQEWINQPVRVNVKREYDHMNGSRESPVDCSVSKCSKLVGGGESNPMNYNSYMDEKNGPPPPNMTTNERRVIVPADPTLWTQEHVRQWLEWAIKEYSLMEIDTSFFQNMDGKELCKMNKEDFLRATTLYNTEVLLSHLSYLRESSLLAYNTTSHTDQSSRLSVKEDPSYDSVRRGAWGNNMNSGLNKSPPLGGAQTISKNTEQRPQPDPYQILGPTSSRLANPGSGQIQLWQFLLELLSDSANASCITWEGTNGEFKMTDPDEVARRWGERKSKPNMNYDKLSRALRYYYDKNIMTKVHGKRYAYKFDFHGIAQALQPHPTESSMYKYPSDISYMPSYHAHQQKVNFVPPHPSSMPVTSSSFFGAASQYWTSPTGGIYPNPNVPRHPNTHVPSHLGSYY
# How it was run: (§1)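 Human transcription factors fused to GST were expressed in yeast, captured on glutathione beads, given DNA barcodes and pooled with a GST-only negative control. Pools were incubated with 200 nmole of a 16-mer random double-stranded DNA library in Tris/NaCl/DTT/glycerol buffer at room temperature for 30 min. They were then washed, crosslinked with 0.1% formaldehyde, proximity-ligated (BsaI/T4 ligase, 1 h, 37 °C), PCR-amplified and sequenced on an Illumina NextSeq500. Binding signal is each 6-mer's read frequency for a factor divided by its frequency for the GST control.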
# ELK1 = target: T2, ELK1 (Homo sapiens, UniProt P19419 1-428)
# T2 sequence: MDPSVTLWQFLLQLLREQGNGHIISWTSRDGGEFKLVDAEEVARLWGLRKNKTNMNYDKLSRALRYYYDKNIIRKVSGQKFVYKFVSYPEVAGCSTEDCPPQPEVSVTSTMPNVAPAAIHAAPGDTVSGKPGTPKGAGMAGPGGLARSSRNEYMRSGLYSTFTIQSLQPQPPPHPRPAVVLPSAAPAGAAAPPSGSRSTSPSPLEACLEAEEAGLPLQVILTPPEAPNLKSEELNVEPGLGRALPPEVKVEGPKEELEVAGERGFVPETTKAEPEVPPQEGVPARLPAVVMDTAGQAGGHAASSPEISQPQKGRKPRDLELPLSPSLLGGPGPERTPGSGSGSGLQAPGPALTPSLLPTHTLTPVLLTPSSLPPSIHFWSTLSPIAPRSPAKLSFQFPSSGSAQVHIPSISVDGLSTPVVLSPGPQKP
# How it was run: as §1
# GABPA = target: T3, GABPA (Homo sapiens, UniProt Q06546 1-454)
# T3 sequence: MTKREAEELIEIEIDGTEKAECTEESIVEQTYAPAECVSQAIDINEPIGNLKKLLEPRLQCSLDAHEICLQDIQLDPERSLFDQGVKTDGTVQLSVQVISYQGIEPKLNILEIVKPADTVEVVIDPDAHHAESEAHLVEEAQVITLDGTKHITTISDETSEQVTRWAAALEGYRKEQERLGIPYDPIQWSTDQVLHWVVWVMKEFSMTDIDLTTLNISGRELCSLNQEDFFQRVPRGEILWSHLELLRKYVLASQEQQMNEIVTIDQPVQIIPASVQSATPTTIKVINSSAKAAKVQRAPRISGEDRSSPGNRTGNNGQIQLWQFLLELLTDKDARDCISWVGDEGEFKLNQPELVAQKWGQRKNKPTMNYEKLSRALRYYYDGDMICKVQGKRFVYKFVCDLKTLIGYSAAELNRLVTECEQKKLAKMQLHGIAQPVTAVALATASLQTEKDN
# How it was run: as §1
# ERG = target: T4, ERG (Homo sapiens, UniProt P11308 1-479)
# T4 sequence: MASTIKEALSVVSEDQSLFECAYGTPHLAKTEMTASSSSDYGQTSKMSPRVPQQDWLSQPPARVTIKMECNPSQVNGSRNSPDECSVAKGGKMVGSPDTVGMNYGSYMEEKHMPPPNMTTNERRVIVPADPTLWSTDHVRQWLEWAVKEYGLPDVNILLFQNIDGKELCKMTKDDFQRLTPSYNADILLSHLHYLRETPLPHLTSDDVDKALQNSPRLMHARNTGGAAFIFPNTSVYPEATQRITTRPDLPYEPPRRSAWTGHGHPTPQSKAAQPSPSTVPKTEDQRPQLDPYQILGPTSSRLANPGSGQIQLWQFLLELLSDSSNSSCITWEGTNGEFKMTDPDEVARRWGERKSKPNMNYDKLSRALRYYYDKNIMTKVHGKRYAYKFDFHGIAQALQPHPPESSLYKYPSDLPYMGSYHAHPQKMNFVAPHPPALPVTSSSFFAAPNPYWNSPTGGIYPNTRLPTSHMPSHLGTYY
# How it was run: as §1
# ELF1 = ELF1 (Homo sapiens, UniProt P32519 1-619)
# Chain of ELF1 (P32519 whole entry): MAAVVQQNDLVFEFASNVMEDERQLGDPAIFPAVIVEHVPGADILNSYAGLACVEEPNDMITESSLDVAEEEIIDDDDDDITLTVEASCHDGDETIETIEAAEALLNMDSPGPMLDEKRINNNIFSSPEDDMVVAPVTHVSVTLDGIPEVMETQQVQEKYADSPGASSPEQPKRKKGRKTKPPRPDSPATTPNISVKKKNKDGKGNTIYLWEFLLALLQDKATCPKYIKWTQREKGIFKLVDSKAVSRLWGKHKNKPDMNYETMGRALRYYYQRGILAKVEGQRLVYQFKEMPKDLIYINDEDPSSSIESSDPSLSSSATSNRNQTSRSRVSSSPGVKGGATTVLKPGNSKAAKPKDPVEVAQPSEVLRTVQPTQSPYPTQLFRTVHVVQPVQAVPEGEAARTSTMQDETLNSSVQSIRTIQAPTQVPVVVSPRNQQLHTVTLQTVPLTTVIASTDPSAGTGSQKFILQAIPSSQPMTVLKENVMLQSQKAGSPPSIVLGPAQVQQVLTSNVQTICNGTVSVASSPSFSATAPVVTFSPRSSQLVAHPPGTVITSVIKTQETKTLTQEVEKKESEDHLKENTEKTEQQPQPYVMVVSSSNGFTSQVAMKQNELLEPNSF
# How it was run: as §1
# EHF = target: T5, EHF (Homo sapiens, UniProt Q9NZC4 1-300)
# T5 sequence: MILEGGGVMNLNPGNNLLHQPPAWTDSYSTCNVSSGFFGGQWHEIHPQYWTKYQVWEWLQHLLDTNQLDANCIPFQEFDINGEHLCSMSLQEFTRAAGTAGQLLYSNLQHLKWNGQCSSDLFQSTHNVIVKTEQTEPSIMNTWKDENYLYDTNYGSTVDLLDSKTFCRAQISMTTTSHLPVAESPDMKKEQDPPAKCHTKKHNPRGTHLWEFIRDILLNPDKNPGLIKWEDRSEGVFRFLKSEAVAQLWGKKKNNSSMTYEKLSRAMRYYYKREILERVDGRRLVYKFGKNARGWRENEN
# How it was run: as §1
# SPI1 = SPI1 (Homo sapiens, UniProt P17947 1-270)
# How it was run: as §1
# SPIB = SPIB (Homo sapiens, UniProt Q01892 1-262)
# Chain of SPIB (Q01892 whole entry): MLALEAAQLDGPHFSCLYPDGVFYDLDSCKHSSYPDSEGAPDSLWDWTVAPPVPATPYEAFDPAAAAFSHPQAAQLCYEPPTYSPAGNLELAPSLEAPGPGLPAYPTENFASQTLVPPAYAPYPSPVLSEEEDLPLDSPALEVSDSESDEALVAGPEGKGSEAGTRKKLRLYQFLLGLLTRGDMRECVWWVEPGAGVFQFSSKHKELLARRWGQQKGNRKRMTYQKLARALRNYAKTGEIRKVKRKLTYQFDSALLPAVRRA
# How it was run: as §1
# ELK3 = target: T6, ELK3 (Homo sapiens, UniProt P41970 1-407)
# T6 sequence: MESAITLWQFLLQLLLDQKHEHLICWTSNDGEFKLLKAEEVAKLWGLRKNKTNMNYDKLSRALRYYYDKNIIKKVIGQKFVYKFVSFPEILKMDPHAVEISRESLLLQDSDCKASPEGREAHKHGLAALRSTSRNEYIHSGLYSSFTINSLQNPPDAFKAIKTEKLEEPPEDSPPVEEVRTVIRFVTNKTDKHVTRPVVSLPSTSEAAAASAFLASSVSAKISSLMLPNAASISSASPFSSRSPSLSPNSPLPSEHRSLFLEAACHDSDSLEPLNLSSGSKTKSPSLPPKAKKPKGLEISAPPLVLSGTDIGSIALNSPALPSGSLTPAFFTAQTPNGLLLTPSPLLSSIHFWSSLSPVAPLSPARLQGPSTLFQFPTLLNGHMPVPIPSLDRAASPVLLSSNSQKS
# How it was run: as §1
# FEV = target: T7, FEV (Homo sapiens, UniProt Q99581 1-238)
# T7 sequence: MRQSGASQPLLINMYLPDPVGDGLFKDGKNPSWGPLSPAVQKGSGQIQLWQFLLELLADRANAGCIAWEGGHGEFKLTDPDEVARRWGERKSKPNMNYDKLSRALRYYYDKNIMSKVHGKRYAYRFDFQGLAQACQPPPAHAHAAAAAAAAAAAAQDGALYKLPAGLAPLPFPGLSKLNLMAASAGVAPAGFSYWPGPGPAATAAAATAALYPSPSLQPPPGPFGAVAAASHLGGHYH
# How it was run: as §1
# ETV5 = ETV5 (Homo sapiens, UniProt P41161 1-510)
# Chain of ETV5 (P41161 whole entry): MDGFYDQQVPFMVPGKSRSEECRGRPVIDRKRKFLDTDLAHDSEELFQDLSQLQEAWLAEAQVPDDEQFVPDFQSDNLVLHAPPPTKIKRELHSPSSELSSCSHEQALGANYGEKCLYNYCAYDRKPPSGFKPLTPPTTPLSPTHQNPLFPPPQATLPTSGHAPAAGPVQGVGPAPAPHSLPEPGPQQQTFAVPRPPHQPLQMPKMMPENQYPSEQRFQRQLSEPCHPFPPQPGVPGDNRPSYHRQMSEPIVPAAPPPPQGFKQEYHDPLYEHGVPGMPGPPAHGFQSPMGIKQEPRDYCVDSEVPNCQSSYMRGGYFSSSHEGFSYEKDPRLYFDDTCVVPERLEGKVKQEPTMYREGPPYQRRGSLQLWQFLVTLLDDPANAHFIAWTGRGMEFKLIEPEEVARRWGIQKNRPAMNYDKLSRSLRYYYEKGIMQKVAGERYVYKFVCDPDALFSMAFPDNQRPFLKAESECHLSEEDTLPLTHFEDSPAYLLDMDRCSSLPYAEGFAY
# How it was run: as §1
# SPIC = target: T8, SPIC (Homo sapiens, UniProt Q8N5J4 1-248)
# T8 sequence: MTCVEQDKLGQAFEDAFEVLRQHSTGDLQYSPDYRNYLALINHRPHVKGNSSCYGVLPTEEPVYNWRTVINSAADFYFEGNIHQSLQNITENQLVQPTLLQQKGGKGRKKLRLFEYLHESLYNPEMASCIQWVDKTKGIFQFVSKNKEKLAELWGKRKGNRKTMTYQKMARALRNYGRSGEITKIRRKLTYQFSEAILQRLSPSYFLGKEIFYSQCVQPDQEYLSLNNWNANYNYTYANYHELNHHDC
# How it was run: as §1
# ELF4 = ELF4 (Homo sapiens, UniProt Q99607 1-663)
# Chain of ELF4 (Q99607 whole entry): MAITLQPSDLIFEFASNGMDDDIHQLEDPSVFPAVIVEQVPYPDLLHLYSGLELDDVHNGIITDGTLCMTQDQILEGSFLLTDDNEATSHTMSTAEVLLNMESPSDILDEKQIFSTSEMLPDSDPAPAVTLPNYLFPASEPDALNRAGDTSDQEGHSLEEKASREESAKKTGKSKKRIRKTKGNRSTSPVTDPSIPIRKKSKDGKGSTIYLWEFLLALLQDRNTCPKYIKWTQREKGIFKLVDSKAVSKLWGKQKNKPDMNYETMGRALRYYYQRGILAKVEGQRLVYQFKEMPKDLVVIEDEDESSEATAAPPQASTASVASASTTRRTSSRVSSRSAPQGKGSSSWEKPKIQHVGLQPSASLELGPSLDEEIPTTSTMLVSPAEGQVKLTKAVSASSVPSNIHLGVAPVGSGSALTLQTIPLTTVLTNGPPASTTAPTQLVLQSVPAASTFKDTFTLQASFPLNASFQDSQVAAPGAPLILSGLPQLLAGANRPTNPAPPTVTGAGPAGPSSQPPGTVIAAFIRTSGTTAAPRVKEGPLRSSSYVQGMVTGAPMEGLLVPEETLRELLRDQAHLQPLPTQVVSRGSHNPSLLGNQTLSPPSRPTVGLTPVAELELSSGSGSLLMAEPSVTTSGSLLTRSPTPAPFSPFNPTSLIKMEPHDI
# How it was run: as §1
# ELK4 = target: T9, ELK4 (Homo sapiens, UniProt P28324-2 1-405)
# T9 sequence: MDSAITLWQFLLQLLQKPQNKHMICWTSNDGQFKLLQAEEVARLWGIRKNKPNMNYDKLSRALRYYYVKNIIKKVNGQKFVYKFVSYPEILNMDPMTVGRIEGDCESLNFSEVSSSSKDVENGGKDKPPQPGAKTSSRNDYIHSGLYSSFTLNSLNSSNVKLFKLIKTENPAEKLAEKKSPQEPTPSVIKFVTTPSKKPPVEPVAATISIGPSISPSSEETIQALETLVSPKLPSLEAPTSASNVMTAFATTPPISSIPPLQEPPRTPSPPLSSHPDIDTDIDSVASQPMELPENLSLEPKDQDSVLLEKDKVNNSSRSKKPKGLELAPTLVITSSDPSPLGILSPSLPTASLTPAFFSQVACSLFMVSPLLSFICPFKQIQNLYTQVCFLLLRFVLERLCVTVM
# How it was run: as §1
# ETV2 = target: T10, ETV2 (Homo sapiens, UniProt O00321 1-342)
# T10 sequence: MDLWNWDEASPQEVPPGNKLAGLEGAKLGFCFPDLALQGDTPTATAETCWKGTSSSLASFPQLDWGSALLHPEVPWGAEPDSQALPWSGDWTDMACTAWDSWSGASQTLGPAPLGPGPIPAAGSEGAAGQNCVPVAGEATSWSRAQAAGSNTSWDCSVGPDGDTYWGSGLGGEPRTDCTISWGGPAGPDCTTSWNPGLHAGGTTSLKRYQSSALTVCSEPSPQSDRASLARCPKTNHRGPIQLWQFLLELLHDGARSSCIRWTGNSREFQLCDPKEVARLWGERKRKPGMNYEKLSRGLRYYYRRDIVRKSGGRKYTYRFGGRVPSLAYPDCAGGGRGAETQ
# How it was run: as §1
# ELF3 = target: T11, ELF3 (Homo sapiens, UniProt P78545 1-371)
# T11 sequence: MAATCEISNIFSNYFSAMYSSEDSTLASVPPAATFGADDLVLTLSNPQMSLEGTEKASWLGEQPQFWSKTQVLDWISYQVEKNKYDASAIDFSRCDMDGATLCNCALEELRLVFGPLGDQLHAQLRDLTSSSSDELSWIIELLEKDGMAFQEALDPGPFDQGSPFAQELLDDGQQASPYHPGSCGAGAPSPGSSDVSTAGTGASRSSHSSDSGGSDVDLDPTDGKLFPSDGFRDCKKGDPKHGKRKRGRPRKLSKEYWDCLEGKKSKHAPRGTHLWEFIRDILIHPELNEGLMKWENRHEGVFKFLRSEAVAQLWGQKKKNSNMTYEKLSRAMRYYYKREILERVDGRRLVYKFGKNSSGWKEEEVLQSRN
# How it was run: as §1
# ETV1 = ETV1 (Homo sapiens, UniProt P50549 1-477)
# Chain of ETV1 (P50549 whole entry): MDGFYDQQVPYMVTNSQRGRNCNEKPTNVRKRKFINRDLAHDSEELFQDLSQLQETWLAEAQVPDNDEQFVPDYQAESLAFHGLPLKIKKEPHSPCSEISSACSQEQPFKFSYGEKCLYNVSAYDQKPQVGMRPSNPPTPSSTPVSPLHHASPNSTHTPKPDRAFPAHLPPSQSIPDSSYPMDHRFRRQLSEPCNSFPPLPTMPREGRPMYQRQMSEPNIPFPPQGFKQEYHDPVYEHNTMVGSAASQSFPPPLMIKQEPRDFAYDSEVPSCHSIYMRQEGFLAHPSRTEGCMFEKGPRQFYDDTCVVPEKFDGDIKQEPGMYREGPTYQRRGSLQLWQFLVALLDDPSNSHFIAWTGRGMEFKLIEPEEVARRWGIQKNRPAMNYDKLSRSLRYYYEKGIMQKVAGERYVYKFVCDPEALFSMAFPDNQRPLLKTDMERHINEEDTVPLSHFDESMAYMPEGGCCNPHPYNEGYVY
# How it was run: as §1
sequence,measurement,setting,value
GTGTTT,binding signal,FLI1,"1.15 fold enrichment (6-mer frequency, TF over GST control)"
same,binding signal,ELK1,"1.19 fold enrichment (6-mer frequency, TF over GST control)"
same,binding signal,GABPA,"1.08 fold enrichment (6-mer frequency, TF over GST control)"
same,binding signal,ERG,"1.07 fold enrichment (6-mer frequency, TF over GST control)"
same,binding signal,ELF1,"1.16 fold enrichment (6-mer frequency, TF over GST control)"
same,binding signal,EHF,"1.09 fold enrichment (6-mer frequency, TF over GST control)"
same,binding signal,SPI1,"1.11 fold enrichment (6-mer frequency, TF over GST control)"
same,binding signal,SPIB,"1.16 fold enrichment (6-mer frequency, TF over GST control)"
same,binding signal,ELK3,"1.2 fold enrichment (6-mer frequency, TF over GST control)"
same,binding signal,FEV,"1.09 fold enrichment (6-mer frequency, TF over GST control)"
same,binding signal,ETV5,"1.14 fold enrichment (6-mer frequency, TF over GST control)"
same,binding signal,SPIC,"1.21 fold enrichment (6-mer frequency, TF over GST control)"
same,binding signal,ELF4,"1.18 fold enrichment (6-mer frequency, TF over GST control)"
same,binding signal,ELK4,"1.11 fold enrichment (6-mer frequency, TF over GST control)"
same,binding signal,ETV2,"1.02 fold enrichment (6-mer frequency, TF over GST control)"
same,binding signal,ELF3,"1.17 fold enrichment (6-mer frequency, TF over GST control)"
same,binding signal,ETV1,"1.21 fold enrichment (6-mer frequency, TF over GST control)"
